Experiment [1] concerns T1, RSK1(Kin.Dom.2-C-terminal).
T1 construct: gene RPS6KA1

Experiment [2] concerns T2, RSK2(Kin.Dom.1-N-terminal).
T2 construct: gene RPS6KA3

Experiment [3] deals with T3, RSK2(Kin.Dom.2-C-terminal).
T3 construct: gene RPS6KA3

In experiment [4] the test system is T4, RSK3(Kin.Dom.2-C-terminal).
T4 construct: gene RPS6KA2

A further experiment has as its system T5, TAK1.
T5 construct: gene MAP3K7

Where only a bound is given, the exact number is not on record here.
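Note: kd values determined as follow-up on hits from a single-replicate KINOMEscan panel screen.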

As to `C[C@@H]1CC[C@H](C(=O)NC2CCCCC2)CN1c1cc(-c2ccc3c(N)n[nH]c3c2)nc(N)n1` [GSK2291363], the dissociation constant (Kd) (usually the constant that tells how readily two partners part at equilibrium) with ROCK1 worked out at 210 nM; with ROCK2 it was 150 nM. In experiment [1], `CCc1nc(-c2cccc(C)c2)c(-c2ccncc2)s1` showed a Kd of 250 nM.

`COc1cc(Nc2ccnc3ccc(C(F)(F)F)cc23)cc(OC)c1OC` [GW577382]: the equilibrium dissociation constant (Kd) in experiment [2] was > 10 µM. `Nc1nc(-c2ccccc2F)c(-c2ccnc3ccccc23)s1` [GW560459] registered a Kd in [3] of 790 nM. Still for that read-out and setting: under `O=C(Nc1ccc2c(c1)OCO2)NC1CCN(c2ccnc(NCc3ccc(F)cc3)n2)CC1` [GSK1379859] stands > 10000 nM.

Regarding `CC(C)(C)c1ccc(C(=O)Nc2cn3cc(-c4ccccc4)ccc3n2)cc1`, the dissociation constant (Kd) in experiment [4] was > 10 µM. Regarding `Cl.NS(=O)(=O)c1cccc(Nc2cc(-c3ccc(F)cc3)n[nH]2)c1` [GW824645], the equilibrium dissociation constant (Kd) in the experiment with SGK2 is > 10 µM. With `COc1cc2ncn(-c3cc(OCc4ccncc4Br)c(C(N)=O)s3)c2cc1OC` [GW854278], in the experiment with SLK, binding was characterised by a dissociation constant (Kd) of 680 nM. On to `COc1ccc(CNC(=O)NC2CCN(c3ccnc(Nc4ccc(F)cc4)n3)C2)cc1` (stereo not drawn) [GSK1379706], for which the equilibrium dissociation constant (Kd) in the experiment with SRPK2 is > 10 µM. Regarding `CN1C(=O)C(Nc2cc(Cl)c(O)c(Cl)c2)=C(c2ccc(Cl)cc2)C1=O` [SB-404321], the Kd in the experiment with SRPK3 was > 10 µM. As to `CCn1c(-c2ccoc2)nc2cnccc21` [SB-733887], the Kd in the experiment with TAK1 is > 10 µM. Regarding `Cc1nnc(-c2ccc3ncn(-c4ccc(S(C)=O)cc4)c3c2)o1` (stereo not drawn), the Kd in the experiment on TAOK1 and with TAOK3 was > 10 µM each time. With `COc1ccc(-c2cc3c(C)nc(N)nc3n([C@H]3CC[C@H](O)CC3)c2=O)cn1`, the Kd in the experiment on TBK1 is > 10 µM. With `O=C(NCCNc1ccnc(Nc2ccc(F)cc2)n1)Nc1ccc2c(c1)OCO2` [GSK1379882], the Kd in the experiment with TESK1 was > 10 µM. For the molecule `Cc1cc(Nc2nc(-c3cccc(C)n3)nc3ccccc23)ccn1` [GW872411], the affinity in the experiment with TGFBR1, expressed as Kd, was 270 nM.

Take `COc1cc2ncn(-c3cc(OCc4ccncc4)c(C(N)=O)s3)c2cc1OC` [GSK336313]: in the experiment with TIE1, the dissociation constant (Kd) was > 10 µM. As for `CCCC(=O)Nc1n[nH]c2ncc(-c3cccc4ccccc34)cc12` [SB-642057], the Kd in the experiment on TLK2 was > 10000 nM. Same read-out and setting: under `O=C1NC(=O)C(c2ccccc2)=C1Nc1cccc(O)c1` [SB-390534] stands 2400 nM. For `COc1cc(OC)cc(-c2cc3cnc(N)nc3nc2NC(=O)NC(C)(C)C)c1`, the equilibrium dissociation constant (Kd) with TNK2 was > 10 µM.
